Source: PubChem
HTT aggregate: qHTS Multiplex Assay to Identify Dual Action Probes in a Cell Model of Huntington: Aggregate Formation (GFP); 220,000 tested, 1.1% active; PC12 HttQ103-GFP aggregates, Acumen cytometry, 40 h; Potency, µM (titrated, usually from 46.1 µM), actives largely listed as inhibitors; AID 1688, 2009; also: nearly all actives have a fitted effect of over 60% in size
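Aggregate formation scored by laser-scanning cytometer (488 excitation, 500–530 emission) in lysed PC12 cells expressing Q103-GFP after 100 nM tebufenozide induction; library tested in dose series, with ATPLite reagent added in the multiplex.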
ALDH1A1 block: qHTS Assay for Inhibitors of Aldehyde Dehydrogenase 1 (ALDH1A1); Aldehyde dehydrogenase 1A1 (Homo sapiens), P00352; Purified ALDH1A1, NADH fluorescence, propionaldehyde substrate; 220,000 tested, 7.3% active; Potency, µM (doses to about 75.3 µM), hits mostly inhibitors; active = well fitted inhibition curve with a large enough effect, not every such curve was filed as active; inconclusive = small, poorly fitted or top-dose-only effect, or another doubt; inactive = no such curve, though single readings can be large or run the other way
Target sequence (P00352 whole entry, looked up): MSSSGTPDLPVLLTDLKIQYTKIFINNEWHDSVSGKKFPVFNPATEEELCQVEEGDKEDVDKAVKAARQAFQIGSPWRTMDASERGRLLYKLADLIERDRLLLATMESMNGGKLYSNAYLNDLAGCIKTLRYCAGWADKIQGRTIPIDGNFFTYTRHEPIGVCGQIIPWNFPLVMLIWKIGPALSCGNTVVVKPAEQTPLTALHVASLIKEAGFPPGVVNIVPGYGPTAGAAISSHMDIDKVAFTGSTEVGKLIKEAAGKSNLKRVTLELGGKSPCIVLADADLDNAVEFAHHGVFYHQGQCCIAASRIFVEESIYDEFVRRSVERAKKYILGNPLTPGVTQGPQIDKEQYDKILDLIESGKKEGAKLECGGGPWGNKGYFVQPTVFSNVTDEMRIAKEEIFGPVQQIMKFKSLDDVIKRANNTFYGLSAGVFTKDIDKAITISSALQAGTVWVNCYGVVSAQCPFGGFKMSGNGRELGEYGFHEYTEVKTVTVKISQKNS
HPGD block: qHTS Assay for Inhibitors of HPGD (15-Hydroxyprostaglandin Dehydrogenase); 15-hydroxyprostaglandin dehydrogenase [NAD(+)] (Homo sapiens), P15428; purified HPGD, NADH fluorescence kinetic, PGE2 substrate; Potency, µM, most hits filed as inhibitors; 150,000 tested, 4.3% active; AID 894, 2007; active = well fitted inhibition curve with a large enough effect, not every such curve was filed as active; inconclusive = small, poorly fitted or top-dose-only effect, or another doubt; inactive = no such curve, though single readings can be large or run the other way
Target sequence (P15428 whole entry, looked up): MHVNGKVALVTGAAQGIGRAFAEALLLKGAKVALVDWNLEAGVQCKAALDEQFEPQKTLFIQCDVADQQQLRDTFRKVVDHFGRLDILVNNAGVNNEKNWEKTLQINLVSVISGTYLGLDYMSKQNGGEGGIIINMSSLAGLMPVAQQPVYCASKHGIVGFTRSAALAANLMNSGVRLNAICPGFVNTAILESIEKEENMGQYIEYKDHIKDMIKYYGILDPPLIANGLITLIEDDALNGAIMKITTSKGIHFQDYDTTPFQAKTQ
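NADH formation kinetics: reaction with 30 uM PGE2 and 1 mM NAD+ (final), 20 nM enzyme, Tris-HCl pH 8 with Tween 20, after 15 min compound preincubation at room temperature. Fluorescence change, last versus first of five reads.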
PNC assembly inh: High Content Assay for Compounds that inhibit the Assembly of the Perinucleolar Compartment; activity change (PNC), negative = inhibition, % at 10 µM; 140,000 tested, 3.1% active; PC3M PTB-GFP, PNC prevalence imaging, 16 h; active compounds read low; AID 2417, 2010;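 active = readout at or below -70, meaning at least 70% loss of cells showing the perinucleolar compartment, a nuclear body marking cancer cells; inconclusive = readout between -30 and a set limit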
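PC3M cells stably expressing PTB-GFP, 750–1000 cells/well, treated 16 h at 37 °C with compound (23 nl of library stock), in duplicate. After paraformaldehyde fixation and Hoechst stain, imaged at 20x; PNC prevalence scored by image analysis.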
GoLoco inh red: qHTS Assay for Inhibitors of RGS12 GoLoco Motif Activity (Red Fluorophore). Guanine nucleotide-binding protein G(i) subunit alpha-1 (Homo sapiens), P63096. Gai1:RGS12 GoLoco peptide FP, rhodamine, 10 min. Potency, µM (titrated, usually from 61.6 µM), hits mostly inhibitors. 230,000 tested, 0.44% active. AID 880, 2007; active = well fitted inhibition curve with a large enough effect, not every such curve was filed as active; inactive = no such curve, though single readings can be large or run the other way; also: nearly all actives have a fitted effect of over 30% in size
HTT ATP protect: qHTS Multiplex Assay to Identify Dual Action Probes in a Cell Model of Huntington: Cytoprotection (ATP); AID 1471, 2008; PC12 HTT-Q103 induced, cytoprotection, ATP luminescence, 40 h; 230,000 tested, 0.14% active; Potency, µM (doses to about 56.4 µM), hits mostly activators; also: nearly all actives have a fitted effect of over 45% in size
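Cells were plated at 1500 per well in phenol red-free DMEM with 5% equine and 5% calf serum. Tebufenozide (100 nM final) and compounds were added, then ATPlite reagent, and luminescence was read.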
Of the large screens only hits and unclear results are named; the others gave an inactive call. Sampled rows, rich in hits. Any-hit rate of the full collection: about 11%. Unless noted, calls follow the shape of the dose curve; as a rule, active = well fitted curve in the direction sought with a large enough effect; inconclusive = small, poorly fitted or top-dose-only effect, or another doubt; inactive = no such curve, though single readings can be large; an effect the other way counts as inactive or inconclusive.

CN1CCCC(C#CC(O)(c2ccccc2)c2ccccc2)C1 (stereo not given)	none (no result: HPGD block, PNC assembly inh)
COc1c(Cl)cc(Br)c(OC)c1C(=O)NC(=O)Nc1nc(C)cc(C)n1	none (no result: HPGD block, PNC assembly inh)
COc1coc(/C=C/C(=O)O)cc1=O	none (no result: HTT ATP protect)
COc1ccc(-c2noc(CCC(=O)Nc3cc(OC)ccc3OC)n2)cc1	ALDH1A1 block 7.08µM
O=C(CN1CCN(S(=O)(=O)c2ccc(Br)cc2)CC1)N/N=C/c1ccc(Cl)c([N+](=O)[O-])c1	ALDH1A1 block 20µM
COCc1[nH]nc2c1C(c1ccc(OC)cc1)C(C#N)=C(N)O2 (stereo not given)	PNC assembly inh inconclusive
COc1ccc(C(=O)/C=C/C(=O)N(CC(=O)NCCC(C)C)Cc2cccs2)c(O)c1	ALDH1A1 block inconclusive (no result: HPGD block, PNC assembly inh)
Cn1c(C(=O)N2CCc3ccccc3C2)cc2oc3ccccc3c21	HTT aggregate inconclusive, HPGD block 0.71µM, PNC assembly inh -119
CCCOC(=S)N/C(=N\S(=O)(=O)c1ccccc1)c1ccccc1	HTT aggregate inconclusive, ALDH1A1 block 14µM, HPGD block 28µM
CCN(CC)c1ccc(C(=O)OCC(=O)Nc2cccc(S(=O)(=O)NC3=NCCCCC3)c2)cc1	ALDH1A1 block inconclusive, HPGD block 28µM, PNC assembly inh inconclusive
O=C(N/N=C/c1ccc(N2CCOCC2)o1)c1cccc([N+](=O)[O-])c1	ALDH1A1 block 17.8µM (no result: HTT ATP protect)
O=C(c1ccc(Cl)cc1)N1CCC(O)(CSc2ccc(Cl)cc2Cl)CC1	HTT aggregate 10µM, ALDH1A1 block 22.4µM
Cc1ccc(CNC(=O)C2CCC(CNc3c(N4CCC(C)CC4)c(=O)c3=O)CC2)cc1 (stereo not given)	none (no result: ALDH1A1 block, HPGD block, PNC assembly inh)
COc1ccc(C(=O)CSc2nnc(-c3ccco3)n2C)cc1	ALDH1A1 block inconclusive
C1CCN2C[C@H]3C[C@H](CN4CCCCC34)C2C1 (stereo not given in full)	none (no result: HTT aggregate, PNC assembly inh)
O=C(c1cc(C(F)(F)F)cc(C(F)(F)F)c1)N1CCC[C@@]2(CCN(c3ccncc3)C2)C1	none (no result: HTT aggregate, PNC assembly inh)
CC1(C)C(=O)Nc2ccccc2N1C(=O)COc1ncnc2c(Cl)cc(Cl)cc12	ALDH1A1 block 28.2µM (no result: HPGD block, GoLoco inh red)
CCOc1cccc(/C=N/Nc2ccc(S(=O)(=O)N(CC)CC)cn2)c1O	HTT aggregate 1.41µM
CCOC(=O)c1ccc(NC(=O)N2CCN(C(=O)C3CCCO3)CC2)cc1 (stereo not given)	none (no result: HPGD block, PNC assembly inh)
COc1ccc(CCNC(=O)COc2ccc(S(=O)(=O)N3CCCC3)cc2)cc1	ALDH1A1 block 10µM (no result: HPGD block, PNC assembly inh)
NC1(C(=O)O)CC(C(=O)O)C1 (stereo not given)	none (no result: HTT aggregate, PNC assembly inh)
O=C(N=c1ccn(-c2nc3ccccc3nc2NS(=O)(=O)c2ccc(Cl)cc2)cc1)c1ccccc1Cl	ALDH1A1 block 0.63µM (no result: HPGD block, PNC assembly inh)
O=S(=O)(CCC(F)=C(F)F)c1nnnn1C1CCCCC1	HTT ATP protect 4µM (no result: HTT aggregate, PNC assembly inh)
CC(C)(C)c1ccc(S(=O)(=O)CC(O)CSc2nc3c(cc2C#N)CCCC3)cc1 (stereo not given)	ALDH1A1 block 2µM, HPGD block inconclusive
CC1CCCN(C(=O)Cc2ccc(F)cc2)C1 (stereo not given)	ALDH1A1 block inconclusive, PNC assembly inh inconclusive
COc1cccc(C(=O)N(Cc2nc(-c3ccc(C)cc3)no2)C(C)C)c1	ALDH1A1 block inconclusive
COc1ccc(-c2nc3cnc(N(C)C)nc3n(Cc3ccc(F)cc3)c2=O)cc1	ALDH1A1 block inconclusive (no result: HTT aggregate, HPGD block, PNC assembly inh)
CCN1CCN(Cc2nc3c(c(=O)n(C)c(=O)n3C)n2CCCc2ccccc2)CC1	ALDH1A1 block 12.6µM
Cc1ccc(N/C=C2\C(=O)C3(C)CCC2C3(C)C)cc1C (stereo not given)	HTT aggregate inconclusive, ALDH1A1 block 14µM (no result: HPGD block, PNC assembly inh)
COC(=O)CN1C(=O)C(O)(CC(=O)c2ccc(C)cc2)c2ccccc21 (stereo not given)	ALDH1A1 block 8.9µM
O=C(O)CSC1CC(=O)N(c2ccc(Cl)c(Cl)c2)C1=O (stereo not given)	ALDH1A1 block 3.2µM, PNC assembly inh inconclusive
Cc1cccn2c1nc(=S)n2C(=O)c1ccco1	HTT aggregate inconclusive, HPGD block inconclusive (no result: HTT ATP protect)
COCC(=O)Nc1ccc(C)c(Cl)c1	HPGD block 14µM
CCOC(=O)c1c(NC(=O)/C=C/C(=O)O)sc(C)c1-c1ccc(C(C)(C)C)cc1	HTT aggregate inconclusive, ALDH1A1 block 28.2µM (no result: HPGD block, PNC assembly inh)
COCCn1c(=O)c(-c2cc(F)cc(F)c2)nc2cnc(Oc3ccc(OC)cc3)nc21	none (no result: HTT aggregate, PNC assembly inh)
CC(=C1C(=O)c2ccccc2C1=O)N1CCN(C/C=C/c2ccccc2)CC1	ALDH1A1 block 8.9µM
Cc1c(NS(=O)(=O)c2ccc(N3CCCCC3)c([N+](=O)[O-])c2)c(=O)n(-c2ccccc2)n1C	HTT ATP protect inconclusive
COc1ccc2c(c1)O[C@@H](c1cccc(C(F)(F)F)c1)[C@H](OC(=O)Nc1ccc(C)c(Br)c1)C2=O	none (no result: HTT aggregate, PNC assembly inh)
Cn1c(=O)[nH]c(=O)c2c1nc(N1CCCCCC1)n2CCSc1nc2ccccc2[nH]1	ALDH1A1 block inconclusive
CC(C)(C)c1csc(NC(=O)c2ccncc2)n1	none (no result: HPGD block, PNC assembly inh, HTT ATP protect)
COC(=O)C(C(=O)Nc1ccc(OC)cc1)C1CCCCCC1 (stereo not given)	ALDH1A1 block inconclusive, PNC assembly inh -80.8
CC(=O)N[C@@H](CSC/C=C(\C)CC/C=C(\C)CCC=C(C)C)C(=O)O	none (no result: HTT aggregate, PNC assembly inh)
O=C(COC(=O)Cn1cnc2ccccc21)NCCc1ccccc1	PNC assembly inh -83
CCN1CCN(C(=O)/C=C/c2ccc(C)o2)CC1	none
CCCCCCCCS(=O)C1CCS(=O)(=O)C1 (stereo not given)	PNC assembly inh inconclusive
COc1ccc(C(=O)OCCN2CCOCC2)cc1OC	PNC assembly inh inconclusive (no result: HPGD block, GoLoco inh red)
O=C(NC(=S)Nc1ccccc1N1CCCC1)c1ccc(-c2cccc([N+](=O)[O-])c2)o1	HTT aggregate inconclusive, ALDH1A1 block 22.4µM, HPGD block 25.1µM
O=C(Cc1noc2ccccc12)Nc1ccc2ccccc2c1	none
COc1ccc(NS(=O)(=O)c2ccc(NS(=O)(=O)c3ccc(C)cc3)cc2)nn1	ALDH1A1 block 12.6µM
CC(C)(C)C(=O)Nc1sc2c(c1C(=O)Nc1ccccn1)CCCC2	ALDH1A1 block inconclusive (no result: HPGD block, PNC assembly inh)
O=C(OCCN1CCOCC1)c1ccc(OCCN2CCOCC2)cc1	PNC assembly inh -85
CSc1nc(-c2ccco2)nn1S(=O)(=O)c1ccc(C)cc1	ALDH1A1 block inconclusive, HPGD block inconclusive
COc1ccc(S(=O)(=O)O/N=C2\CCSc3ccc(C)cc32)cc1	ALDH1A1 block 7.1µM
Cc1ccc(-n2cc(-c3ccccc3)[nH]c2=O)cc1F	ALDH1A1 block 20µM
